# High-throughput results from PubChem BioAssay.
# GluA2 TARP mod – GluA2-stargazin AMPA receptor complex modulation; 40,000 tested, 3.5% active; O88602+P19491; calls only at 30 µM; HEK293 GluA2+stargazin, membrane potential dye (FDSS), glutamate EC50; hits were called plate by plate, in both directions;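 active = any of four per-well response measures lying three or more SD from its plate-wide compound average, in either direction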
# Target sequence (O88602 whole entry, looked up): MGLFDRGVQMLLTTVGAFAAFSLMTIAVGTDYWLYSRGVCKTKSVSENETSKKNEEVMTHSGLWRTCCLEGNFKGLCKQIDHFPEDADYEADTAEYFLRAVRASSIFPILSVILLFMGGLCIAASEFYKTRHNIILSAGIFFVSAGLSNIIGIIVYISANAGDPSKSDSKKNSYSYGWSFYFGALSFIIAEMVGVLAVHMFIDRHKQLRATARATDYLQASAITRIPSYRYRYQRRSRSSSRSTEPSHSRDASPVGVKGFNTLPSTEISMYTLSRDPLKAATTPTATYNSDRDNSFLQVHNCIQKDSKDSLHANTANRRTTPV
# Target sequence (P19491 whole entry, looked up): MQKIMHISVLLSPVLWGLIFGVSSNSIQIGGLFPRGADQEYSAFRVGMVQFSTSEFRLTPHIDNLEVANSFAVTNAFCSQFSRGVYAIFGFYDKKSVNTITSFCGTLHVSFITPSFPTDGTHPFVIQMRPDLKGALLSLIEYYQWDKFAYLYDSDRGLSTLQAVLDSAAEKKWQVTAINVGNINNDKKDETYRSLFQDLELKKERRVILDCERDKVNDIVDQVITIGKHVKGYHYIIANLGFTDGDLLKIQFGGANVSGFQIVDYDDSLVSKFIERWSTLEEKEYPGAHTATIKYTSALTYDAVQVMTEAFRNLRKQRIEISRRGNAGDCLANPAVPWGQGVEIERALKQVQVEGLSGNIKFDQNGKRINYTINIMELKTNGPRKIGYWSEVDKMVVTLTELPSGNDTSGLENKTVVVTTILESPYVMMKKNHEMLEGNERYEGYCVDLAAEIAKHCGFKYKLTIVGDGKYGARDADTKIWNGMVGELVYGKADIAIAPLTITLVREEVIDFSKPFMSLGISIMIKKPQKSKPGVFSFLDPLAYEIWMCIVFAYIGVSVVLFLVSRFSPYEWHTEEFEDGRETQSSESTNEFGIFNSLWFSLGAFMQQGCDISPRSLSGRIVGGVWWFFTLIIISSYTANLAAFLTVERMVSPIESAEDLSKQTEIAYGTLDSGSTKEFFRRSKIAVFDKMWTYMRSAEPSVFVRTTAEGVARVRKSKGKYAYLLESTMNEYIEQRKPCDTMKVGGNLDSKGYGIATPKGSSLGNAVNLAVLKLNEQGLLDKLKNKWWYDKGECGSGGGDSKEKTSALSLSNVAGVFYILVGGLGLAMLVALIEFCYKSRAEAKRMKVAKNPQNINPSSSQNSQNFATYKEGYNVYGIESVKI
# GIRK2 act – Activators of human GIRK2-containing channels | HEK293 GIRK2/NPY4 cells, thallium flux fluorescence | activation (% efficacy), % for hits at 37.5 µM | 34,000 tested, under 10 active | AID 1259324;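 active = primary screen hit, no activity in plain HEK293 cells, and in GIRK2-only cells above 5% efficacy rising with concentration; inactive = the rest, including fluorescent compounds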;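 note: efficacy is normalized control-subtracted fluorescence 15 s after thallium addition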
# * hit, by the source's call; i = inactive; nt = not tested or not shown; + = active, no number; ! = not confirmed by another sample. Many of the other results were omitted from the sample, so hits are more common in it than they were.
SMILES,GluA2 TARP mod,GIRK2 act
CCn1ccc(C(=O)Nc2sc3c(c2-c2nc4ccccc4s2)CCN(C)C3)n1,+,nt
COc1ccc(S(=O)(=O)N2CCN(c3ccc(-c4ccncc4)nn3)CC2)cc1C,+,i
CCSc1cccc(C(=O)Nc2ccc3scnc3c2)c1,i,i
O=C(Nc1ccccc1)N1CCC2(CC1)NC(=O)N(CCc1ccccc1)C2=O,i,i
COc1ccc(NC(=O)CSc2ccc(NC(=O)c3ccco3)nn2)cc1OC,+,i
COc1cc(/C=C2\Oc3cc(OC(C)=O)ccc3C2=O)cc(OC)c1OC,i,nt
Cc1cc(C)cc(OCCNC(=O)COc2ccc(Cl)cc2)c1,i,i
Cc1ccc2nc(NC(=O)CCCn3nc(-c4cccs4)ccc3=O)sc2c1,nt,i
O=C(Cn1cnc(-c2cccs2)cc1=O)NCc1ccccc1OC(F)(F)F,i,i
CNC(=O)c1nsc(C(=O)NCc2cccc(C(F)(F)F)c2)c1N,i,i
COc1ccc(Cl)cc1NC(=O)CSc1ncnc2c1nnn2C,i,i
COc1ccc(-c2cc(=O)n(CC(=O)NCCc3ccccc3)cn2)cc1,nt,i
COc1ccc(OC)c(-c2ccc(=O)n(Cc3cccc4ccccc34)n2)c1,+,i
CCN1CCN(c2nc3c(c(=O)[nH]c(=O)n3C)n2CC(O)COc2ccc(Cl)cc2)CC1 (centres undefined),+,nt
CCS(=O)(=O)Nc1ccc2c(c1)N(C(=O)C(C)(C)C)CC2,i,i
Cc1ccc(S(=O)(=O)NCc2ccccc2)c(C)c1N(C)S(=O)(=O)c1ccccc1,i,nt
Cc1cccc(Nc2ccc(N3CCN(C(=O)C4CCC(=O)N4)CC3)nn2)n1 (centres undefined),+,i
Cc1ccc(S(=O)(=O)c2cnc(SCC(=O)Nc3ccc(Br)cc3)[nH]c2=O)cc1,i,i
Cc1ccc(OCC(O)Cn2c(N3CCC(C)CC3)nc3c2c(=O)n(C)c(=O)n3C)cc1C (centres undefined),i,nt
CC1(C)CC(=O)C2=C(C1)NC1=C(C(=O)CC(C)(C)C1)C2c1cccs1,i,i
O=C(Nc1ccc2c(c1)CN(C(=O)c1ccccc1)CC2)C1CC(=O)N(c2ccc(F)cc2)C1 (centres undefined),i,i
O=c1oc(-c2cccnc2)nc2ccc(Br)cc12,i,i
COCCNC(=O)Cn1nc2c(c1NC(=O)C1(c3ccc(Cl)cc3)CCCC1)CSC2,+,i
Cc1noc(C2CN(S(=O)(=O)c3cccc(Cl)c3C)C2)n1,+,i
COc1cc2ccccc2cc1C(=O)Nc1nnc(-c2cc(C)n(C)n2)o1,i,i
SMILES,GluA2 TARP mod,GIRK2 act
Cc1cc(C)c2nc(NC(=O)c3cc(C)no3)sc2c1,i,i
Cn1c(O)c(N=Nc2nc3c(c(=O)[nH]c(=O)n3C)n2CCCOc2ccccc2)c(=O)n(C)c1=O,i,nt
CC(C)(C)N1CC(c2nc3ccccc3n2Cc2ccccc2Cl)CC1=O (centres undefined),+,nt
CN(C)C(=O)Cc1ccc(NC(=O)Nc2ccc(Cl)c(Cl)c2)cc1,+,i
O=C(Nc1ccc(F)c(F)c1)c1sccc1S(=O)(=O)N1CCN(c2ccccc2)CC1,+,i
Cc1ccc(S(=O)(=O)N(C)c2ccsc2C(=O)Nc2cc(C)cc(C)c2)cc1,i,i
O=C(NC1CC(=O)N(c2ccc(F)cc2)C1)c1ccccc1Cl (centres undefined),i,nt
O=C(c1ccc(Br)o1)N1CCC(Cn2cnc3ccccc32)CC1,+,i
CC(=O)Nc1cccc(NC(=O)c2ccc(=O)n(Cc3ccc(F)cc3)c2)c1,i,i
Cc1ccc(CN2C(=O)NC3(CCN(C(=O)Nc4ccc(Cl)cc4)CC3)C2=O)cc1,nt,i
COc1ccc(/C=C\C(=O)Nc2cc(C3CC3)nn2-c2nc(C(C)C)cc(=O)[nH]2)cc1OC,+,i
O=C(Cc1ccc(F)cc1)NNC(=O)c1cccn(Cc2ccc(Cl)c(Cl)c2)c1=O,i,i
CCN1CC(c2nc3ccccc3n2CC(=O)N2CCCCC2)CC1=O (centres undefined),nt,i
O=C(/C=C/c1cc2cc3c(cc2nc1Cl)OCO3)C1CC1,+,nt
COc1ccc(C(=O)Nc2nnc(-c3cc(C)n(C)n3)o2)cc1OC,+,i
Cc1sc(NC(=O)c2ccc(S(=O)(=O)C(C)C)cc2)c(C#N)c1C,i,i
CC(=O)Nc1ccc(C(=O)NCCNC(=O)CC(c2ccccc2)c2ccccc2)cc1,i,i
COc1ccc(C(=O)NCCn2ncc3c(N4CCCCCC4)ncnc32)cc1OC,i,i
COc1ccc(CCNC(=O)C(=O)Nc2ccc(NC(C)=O)cc2)cc1,+,i
CCCNC(=O)Cn1nc2c(c1NC(=O)CC1CCCC1)CSC2,+,i
CC(C)c1cc(=O)[nH]c(-n2nc(-c3ccco3)cc2NC(=O)c2cc(-c3ccccc3)on2)n1,i,i
O=C(NCCN1CCOCC1)NC(=O)c1ccccc1,i,i
Cc1ccccc1N1C(=O)CC(c2cn(Cc3ccccc3)c3ccccc23)C1=O (centres undefined),+,nt
Cc1ccc(C(CNC(=O)COc2ccc3ccccc3c2)N(C)C)cc1 (centres undefined),+,i
COc1cccc2sc(=NC(=O)c3cc(C)no3)n(C)c12,+,i
SMILES,GluA2 TARP mod,GIRK2 act
COc1ccc(-n2nnc3c(N4CCN(C(=O)c5cccc6ccccc56)CC4)ncnc32)cc1,+,nt
Cc1cc(N(C)C)nc(NCCNC(=O)Nc2ccc(C)c(C)c2)n1,i,i
O=C1CC(c2nc3ccccc3n2Cc2ccc(F)cc2)CN1Cc1ccccc1 (centres undefined),+,nt
O=C(NCCCS(=O)(=O)N1CCN(c2ccccc2)CC1)c1ccc[nH]c1=O,i,i
O=C(c1ccc(Cl)c(S(=O)(=O)N2CCCCC2)c1)N1CCN(c2ccccc2F)CC1,i,nt
O=C(Nc1ccc2nccnc2c1)c1ccc2c(c1)OCCO2,+,i
CSc1nc2ccc(NC(=O)c3ccn(C)n3)cc2s1,i,i
CN1CCN(c2nc3c(c(=O)n(C)c(=O)n3C)n2CC(O)COc2ccccc2)CC1 (centres undefined),+,nt
Cc1cc(NC(=O)C(=O)NCC(c2cccc3ccccc23)N2CCOCC2)c2ccccc2n1 (centres undefined),i,nt
O=C(C1COCC(=O)N1Cc1ccccc1)N1CCN(c2cccc(Cl)c2)CC1 (centres undefined),+,i
CCCc1ccc(S(=O)(=O)NCCN2CCOC(c3ccccc3)C2)cc1 (centres undefined),nt,i
CCOc1ccc2ccccc2c1C(=O)NCC(C)(O)c1ccccc1 (centres undefined),nt,i
CC(=O)Cn1c(=O)c2c(nc3n(-c4cccc(C)c4)c(C)cn23)n(C)c1=O,i,nt
O=C(CSc1ccc(-c2cccnc2)nn1)Nc1cc(C(F)(F)F)ccc1Cl,i,i
COc1ccc(CNC(=O)Nc2ccc(N3CCCS3(=O)=O)cc2)cc1OC,i,i
COc1ccc(Cl)cc1S(=O)(=O)NCC1(c2cccs2)CCCC1,nt,i
O=C(c1cc2ccccc2o1)N1CCC(CNS(=O)(=O)c2ccc3c(c2)OCCO3)CC1,i,i
O=C(CSc1ccc(NC(=O)c2ccccc2)nn1)NC1CCCCC1,i,i
Cc1ccnc(C(=O)Nc2ccc(Nc3cc(N4CCOCC4)nc(C)n3)cc2)n1,nt,i
Cc1cc(N2CCCCC2)nc(N2CCN(C(=O)c3ccccc3)CC2)n1,+,nt
